About 83,000 compounds went through this panel and 20% of them were active in at least one assay; those are over-represented in the sample as a whole.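 How to read the values: 0–100, growth inhibition (40 = 60% inhibited); 0, no net growth; -100 to 0, cell death (-40 = 40% of starting cells died; -100 = all dead).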 Unmarked numbers belong to inactive results. Active and inactive are the calls of the source. Rule for the calls: active = growth percent below 10; inactive = the rest.
Legend:
Test in all cases: NCI-60 one-dose screen, 48 h (100 = growth as untreated, 0 = no growth, -100 = all killed)
Conditions in all cases: 10 µM unless noted
NCI-H23 lung = test system: NCI-H23 lung
NCI-H226 lung = test system: NCI-H226 lung
NCI-H322M lung = test system: NCI-H322M lung
HOP-62 NSCLC = test system: HOP-62 NSCLC
NCI-H460 lung = test system: NCI-H460 lung
HOP-92 NSCLC = test system: HOP-92 NSCLC
NCI-H522 lung = test system: NCI-H522 lung
A549/ATCC NSCLC = test system: A549/ATCC NSCLC
786-0 renal = test system: 786-0 renal
COLO 205 colon = test system: COLO 205 colon
DU-145 prostate = test system: DU-145 prostate
K-562 leukemia = test system: K-562 leukemia
MALME-3M melanoma = test system: MALME-3M melanoma
MDA-MB-231 breast = test system: MDA-MB-231 breast
RXF 393 renal = test system: RXF 393 renal
SF-268 CNS = test system: SF-268 CNS
SF-295 CNS = test system: SF-295 CNS
SF-539 CNS = test system: SF-539 CNS
UACC-257 melanoma = test system: UACC-257 melanoma

SMILES | growth (NCI-H23 lung) | growth (NCI-H226 lung) | growth (NCI-H322M lung) | growth (HOP-62 NSCLC) | growth (NCI-H460 lung) | growth (HOP-92 NSCLC) | growth (NCI-H522 lung) | growth (A549/ATCC NSCLC) | growth (786-0 renal) | growth (COLO 205 colon) | growth (DU-145 prostate) | growth (K-562 leukemia) | growth (MALME-3M melanoma) | growth (MDA-MB-231 breast) | growth (RXF 393 renal) | growth (SF-268 CNS) | growth (SF-295 CNS) | growth (SF-539 CNS) | growth (UACC-257 melanoma)
COc1cccc(-c2cnco2)c1OCc1c(C)c(COc2c(OC)cccc2-c2cnco2)c(C)c(COc2c(OC)cccc2-c2cnco2)c1C | 71.5% | 21.8% | 70.7% | 42.1% | 52.2% | -6.35% (active) | 33.9% | 51.8% | 2.94% (active) | 83.4% | 73.2% | 85% | 43.5% | 30.5% | 45.7% | 53.7% | 82.1% | 19.3% | 58.4%
COc1cc(-c2cc(-c3ccc(Nc4nc(Nc5ccccc5)nc(Nc5ccc(Cl)cc5)n4)cc3)nc(N)n2)cc(OC)c1OC | 46.9% | 75.6% | 81.9% | 47.2% | 65.8% | 42.4% | 66.3% | 79.3% | 44% | 76.6% | 94.7% | 23.8% | 59.9% | 59% | 78.1% | 86.6% | 70.5% | 77.4% | 99.4%
Nc1c(C(=O)c2ccccc2)nnc2ncnn12 | 95.6% | 94.5% | 98.2% | 97% | 106% | 95.2% | 88.5% | 95.2% | 97.2% | 103% | 106% | 97.1% | 107% | 93% | 110% | 102% | 103% | 117% | 95.4%
O=c1[nH]c(=O)n(C2CC(O)C(CO)O2)cc1CO (centres undefined) | 41.6% | 98.2% | 102% | 32.8% | 65.9% | 105% | 101% | 86.5% | -18.5% (active) | 120% | 111% | 82.3% | 90.1% | 102% | 99.5% | 99.8% | 110% | 95.7% | 103%
O=C(/C=C/c1ccccc1)c1ccc2ccccc2c1 | 92.1% | 98.5% | 99.8% | 96.5% | 110% | 94.6% | -3.88% (active) | 96.3% | 90.8% | 38.3% | 105% | 56.9% | 95.9% | 94.3% | 96.5% | 94.8% | 107% | 99.2% | 87.9%
COc1cc(/C=C/C(=O)c2ccc(Nc3nc(Nc4ccccc4)nc(Nc4ccc(Cl)cc4)n3)cc2)cc(OC)c1OC | 15.5% | 39.2% | 73.3% | 52.7% | 50.5% | 1.92% (active) | 77.3% | 84.5% | -25.4% (active) | 94.8% | 77% | 28.9% | 44.3% | 58.1% | 58.5% | 73.2% | 64.3% | 72.8% | 87.1%
O=C(Nc1cccc2[nH]c(C(F)(F)F)nc12)c1cc(Cl)ccc1Cl | -3.56% (active) | 34.4% | 45.9% | 32.1% | 17.2% | -11% (active) | -13.2% (active) | 19.8% | 47.1% | 24.6% | 53.7% | 19.8% | 16.1% | 40.6% | 41.1% | 44.6% | 29.2% | 52.9% | 28.7%
CNC=O | 85.7% | 102% | 97.5% | 107% | 101% | 92% | 94.9% | 88.8% | 102% | 97.7% | 77.9% | 107% | 97% | 98.7% | 42.3% | 99.3% | 96.8% | 88.8% | 91.1%
NS(=O)(=O)c1cnccc1-n1ccc(=O)c(S(N)(=O)=O)c1 | 91.4% | 84.1% | 94.2% | 85.6% | 109% | 80.9% | 9.19% (active) | 33.9% | 97.5% | 94.4% | 106% | 84.1% | 50.1% | 94% | 139% | 101% | 59.1% | 97.8% | 115%
COc1ccc(OC)c(Nc2nc3nonc3nc2Nc2cc(OC)ccc2OC)c1 | 50% | 50.3% | 68.6% | -12.8% (active) | 22% | 13.2% | 37.7% | 20.7% | -23.8% (active) | 93.7% | 55.5% | 75.5% | 29.9% | -1.9% (active) | 14.8% | 45.6% | 77.9% | 9.98% (active) | 52.1%
CN(C)S(=O)(=O)n1cnc([C@@H]2[C@@H]3C(=O)OC[C@@H]3C[C@]23N=CN(Cc2ccccc2)C3=O)c1 | 128% | 110% | 110% | 95.9% | 113% | 110% | 102% | 123% | 102% | 118% | 111% | 116% | 110% | 112% | 126% | 95.6% | 105% | 98.5% | 116%
NC(=O)CC1(O)C=C(Br)C(=O)C(Br)=C1 | 57.3% | -57.6% (active) | 113% | 108% | 104% | -50.9% (active) | -49.7% (active) | 112% | 70.8% | -66.1% (active) | 105% | -29.6% (active) | -34.3% (active) | 113% | -32.6% (active) | 89.3% | 115% | 96.1% | 80.9%
CC1(C)CC(=O)c2c(ccc(C(=O)C[C@H](N)CO)c2N)O1 | 54.4% | 58.3% | 15% | 22% | 6.79% (active) | 53.7% | 46.2% | 34.7% | 77.5% | 47% | 38% | 37.1% | 48.6% | 54.6% | 44.1% | 34.2% | 42.9% | 23.7% | 49.1%
COc1ccc(OC)c(Nc2nc3nonc3nc2Nc2cccc(Br)c2)c1 | 6.27% (active) | 13.4% | 5.13% (active) | 8.04% (active) | 0.718% (active) | -25.5% (active) | -13% (active) | 9.15% (active) | 22.1% | -79.3% (active) | 26% | 10.2% | 11.3% | -8.18% (active) | 23.7% | 21.1% | -19.3% (active) | -7.16% (active) | -12.5% (active)
COc1ccc(-c2nc3sc4c(c3c(=O)[nH]2)CCCC4)c2ccccc12 | 32.6% | 50.8% | 37.6% | 10.4% | 0.61% (active) | 12.3% | 1.5% (active) | 15.8% | 10.6% | -32.9% (active) | 0.642% (active) | 5.12% (active) | 41.8% | 10.5% | 17.3% | 24.6% | -18.7% (active) | -57.7% (active) | 56.8%
COc1ccc(C2CC(c3ccc4ccccc4c3)=NN2c2nc(O)c(C3=c4cc(Cl)ccc4=NC3=O)s2)cc1 (centres undefined) | -40.9% (active) | -73.2% (active) | -29.7% (active) | -53.8% (active) | -20% (active) | -57.2% (active) | -82% (active) | -56% (active) | -80.5% (active) | -79.4% (active) | -20.7% (active) | -27.2% (active) | -54.3% (active) | -38.6% (active) | -67.3% (active) | -33.6% (active) | -61.9% (active) | -52.5% (active) | -50.8% (active)
